From PubChem BioAssay (NCI)
About 83,000 compounds went through this panel and 20% of them were active in at least one assay; those are over-represented in the sample as a whole.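 Note: values are percent growth. 100 is the growth of untreated cells, values between 100 and 0 indicate rising inhibition; between -100 and 0 indicates cell death.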 A number with no mark means an inactive call. Active and inactive are the calls of the source. The calls were made as follows: active = growth percent below 10; inactive = the rest.

How the values were obtained:
Experiment in all cases: NCI-60 one-dose screen, 48 h (100 = growth as untreated, 0 = no growth, -100 = all killed)
Details in all cases: 10 µM
NCI-H23 lung = test system: NCI-H23 lung
NCI-H226 lung = test system: NCI-H226 lung
NCI-H322M lung = test system: NCI-H322M lung
HOP-62 NSCLC = test system: HOP-62 NSCLC
NCI-H460 lung = test system: NCI-H460 lung
NCI-H522 lung = test system: NCI-H522 lung
A549/ATCC NSCLC = test system: A549/ATCC NSCLC
786-0 renal = test system: 786-0 renal
COLO 205 colon = test system: COLO 205 colon
DU-145 prostate = test system: DU-145 prostate
K-562 leukemia = test system: K-562 leukemia
MALME-3M melanoma = test system: MALME-3M melanoma
MDA-MB-231 breast = test system: MDA-MB-231 breast
RXF 393 renal = test system: RXF 393 renal
SF-268 CNS = test system: SF-268 CNS
SF-295 CNS = test system: SF-295 CNS
SF-539 CNS = test system: SF-539 CNS
UACC-257 melanoma = test system: UACC-257 melanoma
M14 melanoma = test system: M14 melanoma

Row | SMILES | growth (NCI-H23 lung) | growth (NCI-H226 lung) | growth (NCI-H322M lung) | growth (HOP-62 NSCLC) | growth (NCI-H460 lung) | growth (NCI-H522 lung) | growth (A549/ATCC NSCLC) | growth (786-0 renal) | growth (COLO 205 colon) | growth (DU-145 prostate) | growth (K-562 leukemia) | growth (MALME-3M melanoma) | growth (MDA-MB-231 breast) | growth (RXF 393 renal) | growth (SF-268 CNS) | growth (SF-295 CNS) | growth (SF-539 CNS) | growth (UACC-257 melanoma) | growth (M14 melanoma)
1 | Cc1ccc(Cl)cc1NC(=O)N(C)CCO | 110% | 115% | 116% | 109% | 108% | -7.39% (active) | 59.5% | 109% | 144% | 131% | 98.5% | 134% | 118% | 112% | 126% | 121% | 91.9% | 110% | 107%
2 | CCCCC1C(=O)N(c2ccccc2)N(c2ccccc2)C1=O | 109% | 95.8% | 99.9% | 99.3% | 114% | 102% | 106% | 98.5% | 106% | 113% | 99.1% | 97.1% | 103% | 116% | 107% | 110% |  | 105% | 98.9%
3 | C#Cc1cccc(NC(=O)c2ccc(Cl)cc2Cl)c1 | 102% | 104% | 98.3% | 108% | 105% | 74.4% | 48.7% | 99.9% | 128% | 112% | 85.5% | 108% | 118% | 105% | 98.9% | 107% | 95.7% | 108% | 98%
4 | N#Cc1ccc(NC(=O)Nc2cccc(C#N)c2)cc1 | 86.3% | 116% | 116% | 112% | 78.8% | 51.9% | 69.1% | 97.5% | 160% | 116% | 46.1% | 121% | 92.1% | 99.3% | 112% | 89.3% | 93.9% | 89.2% | 98.1%
5 | COC(=O)c1cccnc1 | 95.6% | 98% | 106% | 99.4% | 105% | 78.2% | 91.9% | 87.1% | 95.3% | 107% | 113% | 112% | 100% | 105% | 95.4% | 110% | 91.1% | 90.4% | 93.9%
6 | Cc1cc(/C=C/c2ccc3cc(N(C)C)ccc3[n+]2C)c(C)n1-c1ccccc1 | -6.43% (active) | -75.1% (active) | 2.15% (active) | -81.5% (active) | -64.8% (active) | -31.7% (active) | -44.9% (active) | -15.9% (active) | -79.5% (active) | -39.2% (active) | 0.995% (active) | -56.9% (active) | -18.9% (active) | -96.2% (active) | -1.17% (active) | -33.6% (active) |  | -39.5% (active) | -71.3% (active)
7 | S=c1[nH]ccn1-c1ccccc1Cl | 112% | 113% | 133% | 112% | 117% | -30.9% (active) | 53.8% | 109% | 117% | 106% | 101% | 120% | 120% | 114% | 108% | 100% | 103% | 22.9% | 108%
8 | Cc1ccc(/C(C#N)=C/c2ccc3c(c2)OCO3)cc1 | 71.2% | 85.9% | 78.8% | 78.2% | 71.3% | 51.4% | 57.5% | 104% | 65.8% | 98.1% | 32.4% | 84.3% | 73.3% | 75.3% | 87.7% | 110% | 91.1% | 87.1% | 75.2%
9 | C=CCNC(=O)c1ccc(OC)cc1 | 99.5% | 99.4% | 98.5% | 109% | 114% | -12.1% (active) | 50.4% | 107% | 109% | 124% | 105% | 117% | 104% | 111% | 126% | 115% | 100% | 97.6% | 100%
10 | Clc1ccc(-c2n[nH]c3c2Cc2ccccc2-3)cc1Cl | 84.6% | 94.4% | 91.6% | 95.1% | 105% | -7.44% (active) | 37.5% | 104% | 115% | 130% | 92.4% | 102% | 98% | 154% | 109% | 99.5% | 95.6% | -6.12% (active) | 100%
11 | CCN(CC)CCNc1ccc(CO)c2sc3ccccc3c(=O)c12 | 44.9% | 35.9% | 50.9% | 43.3% | 14.5% | -17.8% (active) | 24.2% | 49.6% | 11.9% | 39.3% | 63.4% | 39.8% | 50.1% | 36.6% | 40.5% | 44.9% | 50% | 11.6% | 57.5%
12 | COc1ccc(Oc2c(I)cc(CC(NC(C)=O)C(=O)O)cc2I)cc1 (configuration not stated) | 61.9% | 73% | 102% | 80.9% | 104% | 103% | 87.3% | 71.7% | 108% | 107% | 63.9% | 88.4% | 78.8% | 88.6% | 91.7% | 62.3% | 111% | 83.8% | 80.8%
13 | CNC(=O)c1ccccc1CC1(O)c2ccccc2Oc2ccccc21 | 71.5% | 77% | 51.8% | 71.4% | 33.7% | 24.8% | 41.8% | 74.8% | 38% | 61.3% | 22% | 29.9% | 66.3% | 61.3% | 57.7% | 36.8% | 56.5% | 58% | 42.2%
14 | COc1cc(C(=O)NC(=S)Nc2ccc3ccccc3c2)cc(OC)c1OC | 82.5% | 88.9% | 101% | 95.8% | 107% | -23.4% (active) | 89.7% | 116% | 84.2% | 102% | 88% | 90.1% | 100% | 94.5% | 103% | 44.7% | 93.1% | 90.7% | 115%
15 | CC(=O)c1sc2c(c1OC(=O)c1ccc(Cl)cc1Cl)c(=O)n(-c1ccccc1)c(=S)n2-c1ccccc1 | 23.9% | 3.85% (active) | -37.3% (active) | 9.38% (active) | 25.2% | -35% (active) | 32.1% | -7.98% (active) | 5.77% (active) | 44.1% | 0.912% (active) | -79.2% (active) | -41.5% (active) | 6.34% (active) | 18.9% | -32.1% (active) | -39.6% (active) | 49% | -76.1% (active)
16 | Nc1nc(OCc2ccccc2)c2[nH]cnc2n1 | 93.6% | 96% | 118% | 100% | 107% | 86.5% | 105% | 87.1% | 114% | 99.2% | 80.4% | 98.3% | 97.9% | 98.8% | 109% | 96.8% | 89.7% | 97.8% | 90.6%
